Records with an inconclusive call do not appear. Calls of active or inactive are those of the source. The call rests on the fitted dose curve; in most records, active means well fitted curve in the direction sought with a large enough effect; inconclusive means small, poorly fitted or top-dose-only effect, or another doubt; inactive means no such curve, though single readings can be large; an effect the other way counts as inactive or inconclusive.
How the values were obtained:
[1] = MultiTox-Fluor Cytotoxicity Assay - LYMP1-002 - Live Cells (AID 955);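 further: cells exposed to compound for 16 hours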
In short: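 Cytotoxicity in the human lymphoblastoid line LYMP1-002 is measured as loss of live-cell protease activity after 16 h treatment in complete culture medium. AC50 is derived from Hill-equation fits of qHTS concentration-response data.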

[2] = MultiTox-Fluor Cytotoxicity Assay - LYMP1-002 - Dead Cells (AID 960);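 further: cells exposed to compound for 16 h at 37 °C; nearly all actives have a fitted effect of over 60% in size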
In short: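 Acute cytotoxicity in a human lymphoblastoid line is scored as rising dead-cell protease signal after 16 hr exposure at 37 C, measured fluorometrically (485/520).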

[3] = MultiTox-Fluor Cytotoxicity Assay - LYMP1-003 - Dead Cells (AID 961);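 further: cells exposed to compound for 16 h at 37 °C; nearly all actives have a fitted effect of over 70% in size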
In short: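 Human lymphoblastoid LYMP1-003 cells (2500/well) were treated with compounds for 16 hr at 37 C in complete medium. Dead-cell protease release was read by bis-AAF-R110 fluorescence (Ex/Em 485/520). AC50 came from Hill fits, normalized to DMSO and 15 uM tetraoctylammonium bromide.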

[4] = MultiTox-Fluor Cytotoxicity Assay - LYMP1-003 - Live Cells (AID 962);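 further: cells exposed to compound for 16 hours at 37 °C; cytotoxic hits lower the live-cell protease signal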
In short: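 Cells plated at 2500 per well and incubated 5 hr; compounds added and incubated 16 hr at 37 C; MultiTox-Fluor reagent added for 60 min at room temperature; fluorescence of liberated AFC measured at 405/510 nm.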

[5] = Cell Viability - LYMP1-003 - Assay at 24 hr (AID 963)
In short: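 Acute toxicity in LYMP1-003 lymphoblastoid cells: 24 hr compound treatment at 37 C, ATP measured with CellTiter-Glo after 30 min at room temperature. AC50 derived by fitting the Hill equation to qHTS titrations.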

[6] = Cell Viability - LYMP1-003 - Assay at 40 hr (AID 964); further: series mostly up to about 92 µM; nearly all actives have a fitted effect of over 60% in size
In short: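 This qHTS cytotoxicity screen treats human lymphoblastoid cells (LYMP1-003) with compounds for 40 hr and quantifies cellular ATP via luciferase luminescence.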

[7] = Cell Viability - LYMP2-003 (AID 965);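 further: cells exposed to compounds for 24 h before reading; nearly all actives have a fitted effect of over 50% in size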
In short: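 Human lymphoblastoid cells (2500/well) were pre-incubated 5 hr at 37 C, then exposed to compounds over a concentration range for 24 hr at 37 C. Intracellular ATP was read by CellTiter-Glo luminescence; AC50 came from Hill-equation fits.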

[8] = Cell Viability - LYMP2-005 (AID 967); further: series mostly up to about 92 µM
In short: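 CellTiter-Glo luminescence (cellular ATP) read-out; LYMP2-005 lymphoblastoid cells, 2500/well, 5 h pre-incubation, then 24 h compound exposure at 37 C in complete medium. Tetraoctylammonium bromide positive control; AC50 by standard Hill fit.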

[9] = Cell Viability - LYMP2-009 (AID 968); further: series mostly up to about 92 µM; nearly all actives have a fitted effect of over 55% in size
[10] = Cell Viability - LYMP2-011 (AID 969); further: nearly all actives have a fitted effect of over 60% in size
In short: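 Acute toxicity is scored as a concentration-dependent drop in intracellular ATP of a human lymphoblastoid line after 24 hr treatment. Values are AC50s modeled with the Hill equation.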

[11] = Cell Viability - LYMP2-013 (AID 970); further: series mostly up to about 92 µM; nearly all actives have a fitted effect of over 55% in size
In short: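 Acute toxicity was measured in human lymphoblastoid cells (2500/well) exposed to compound titrations for 24 hr, with ATP luminescence (CellTiter-Glo) as read-out and AC50 fitted by Hill equation.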

[12] = Cell Viability - LYMP2-015 (AID 971); further: nearly all actives have a fitted effect of over 55% in size
In short: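 Acute toxicity was scored as a concentration-dependent drop in intracellular ATP in lymphoblastoid cells after 24 hr compound exposure in complete medium. Detection used CellTiter-Glo luciferase luminescence.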

[13] = Cell Viability - LYMP2-017 (AID 972); further: series mostly up to about 92 µM; nearly all actives have a fitted effect of over 55% in size
In short: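 Steps: plate 2500 lymphoblastoid cells per well; incubate 5 hr at 37 C; add compound across a concentration series and incubate 24 hr at 37 C; add CellTiter-Glo and read luminescence after 30 min at room temperature; fit Hill curves for AC50.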

[14] = Cell Viability - LYMP2-019 (AID 973); further: nearly all actives have a fitted effect of over 55% in size
In short: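 Cells plated at 2500/well and allowed 5 hr at 37 C before compound addition. After 24 hr incubation, CellTiter-Glo reagent was added, plates sat 30 min at room temperature, and luminescence was recorded.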

[15] = Cell Viability - LYMP2-021 (AID 974)
In short: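 Concentration-response cytotoxicity in a human lymphoblastoid line: 24 hr treatment at 37 C in complete culture medium, tetraoctylammonium bromide as positive control, luminescent ATP quantitation as viability measure.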

[16] = Cell Viability - LYMP2-023 (AID 975)
In short: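 Concentration-dependent drop in intracellular ATP measures acute cytotoxicity in a human lymphoblastoid line treated for 24 hours in complete culture medium. AC50 values are taken from Hill-equation fits of qHTS data.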

[17] = Cell Viability - LYMP2-025 (AID 976); further: series mostly up to about 92 µM
In short: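 In qHTS format, LYMP2-025 lymphoblastoid cells in complete culture medium received compound for 24 hr; ATP-based CellTiter-Glo signal gave viability, with AC50 derived by Hill equation.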

[18] = Cell Viability - LYMP2-002 (AID 977); further: series mostly up to about 92 µM
In short: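 Luminescent ATP readout (CellTiter-Glo, 30 min room temperature) after 24 h compound exposure at 37 C of a human lymphoblastoid line, 2500 cells/well. AC50 values derived by standard Hill fitting of qHTS concentration-response data.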

[19] = Cell Viability - LYMP2-006 (AID 978); further: series mostly up to about 92 µM; nearly all actives have a fitted effect of over 60% in size
In short: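 Human lymphoblastoid cells, 2500 per well, were preincubated 5 hr at 37 C, then exposed to compounds for 24 hr at 37 C in complete medium. Viability was read as intracellular ATP by CellTiter-Glo luminescence; AC50 from Hill-equation fits of qHTS concentration-response data.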

[20] = Cell Viability - LYMP2-010 (AID 981); further: nearly all actives have a fitted effect of over 55% in size
In short: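 Acute toxicity is scored as a concentration-dependent loss of cellular ATP in human lymphoblastoid cells after 24 hr compound exposure in complete medium. Tetraoctylammonium bromide is the positive control.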

Measured: Potency

c1ccc2scnc2c1
inactive: [1] | [2] | [3] | [4] | [5] | [6] | [7] | [8] | [9] | [10] | [11] | [12] | [13] | [14] | [15] | [16] | [17] | [18] | [19] | [20]

O=S(=O)(O)c1ccccc1
inactive: [1] | [2] | [3] | [4] | [5] | [6] | [7] | [8] | [9] | [10] | [11] | [12] | [13] | [14] | [15] | [16] | [17] | [18] | [19] | [20]

O=C(O)c1ccccc1C(c1ccc(O)cc1)c1ccc(O)cc1
inactive: [1] | [2] | [3] | [4] | [5] | [6] | [7] | [8] | [9] | [10] | [11] | [12] | [13] | [14] | [15] | [16] | [17] | [18] | [19] | [20]

O[C@@H]([C@H](O)[C@@H](O)CBr)[C@@H](O)CBr
inactive: [1] | [2] | [3] | [4] | [5] | [6] | [7] | [8] | [9] | [10] | [11] | [12] | [13] | [14] | [15] | [16] | [17] | [18] | [19] | [20]

O=[N+]([O-])c1cccc(Cl)c1Cl
inactive: [1] | [2] | [3] | [4] | [5] | [6] | [7] | [8] | [9] | [10] | [11] | [12] | [13] | [14] | [15] | [16] | [17] | [18] | [19] | [20]
